Sfp PPTase inh: blocks B. subtilis Sfp PPTase activity. Potency, µM, hits mostly inhibitors. Biochemical Sfp PPTase activity, qHTS. Q9F4F7. actives 3.5% (n = 310,000);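 further: the enzyme is Sfp with the accession as filed and its product quenches rhodamine fluorescence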
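Fluorescence-quenching assay: 15 nM Sfp-PPTase preincubated 15 min at room temperature with compound, then 5 uM rhodamine-CoA and 12.5 uM BHQ-2-labelled YbbR peptide added. Fluorescence (ex 525/em 598 nm) read at start and after 30 min; difference gives rate.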
FBPA coupling cs: coupling enzyme interference in Giardia aldolase counter-screen. actives 0.67% (n = 290,000). AID 2472. coupling enzyme system counterscreen, AmpLite Red fluorescence. activity change, negative = inhibition, % at 58.2 µM, hits read low; in the data active means activity change below about -30%
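Activity here indicates interference with the coupling reaction, not aldolase inhibition. Compounds at 57.5 uM final met coupling enzymes for 10 min at RT; substrate and AmpLite Red detection followed, with a 525/598 nm fluorescence read after 20 min.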
JMJD2E inh: inhibitors of human JMJD2E histone demethylase. B2RXH2. JMJD2E catalytic domain, FDH-coupled NADH fluorescence (FDH is formaldehyde dehydrogenase). Potency, µM (series often up to 57.1 µM), hits mostly inhibitors. actives 1.6% (n = 230,000); active means well fitted inhibition curve with a large enough effect, not every such curve was filed as active; inconclusive means small, poorly fitted or top-dose-only effect, or another doubt; inactive means no such curve, though single readings can be large or run the other way; further: nearly all actives have a fitted effect of over 50% in size
Target sequence (B2RXH2 1-337 limits assumed): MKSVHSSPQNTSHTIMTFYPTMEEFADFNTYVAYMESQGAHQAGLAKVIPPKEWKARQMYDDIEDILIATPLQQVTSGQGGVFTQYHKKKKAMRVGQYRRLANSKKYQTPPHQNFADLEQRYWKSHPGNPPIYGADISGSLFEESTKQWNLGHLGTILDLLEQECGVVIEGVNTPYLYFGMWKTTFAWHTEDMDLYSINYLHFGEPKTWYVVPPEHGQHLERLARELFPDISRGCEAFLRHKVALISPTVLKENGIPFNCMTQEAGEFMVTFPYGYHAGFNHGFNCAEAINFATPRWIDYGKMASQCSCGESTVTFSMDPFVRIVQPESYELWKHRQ
Tau fluor counter: counter-screen for tau fibril formation inhibitors; actives 0.93% (n = 280,000); Potency, µM (doses to about 57.7 µM); tau K18 P301L Alexa594 fluorescence, heparin fibrillization; further: nearly all actives have a fitted effect of over 55% in size
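Human K18 P301L tau (15 uM unlabeled plus 0.24 uM Alexa 594-labeled, final) in 100 mM sodium acetate pH 7 was mixed with compound and 20 uM heparin and incubated 6 hr at 37 C.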
Tau FP inhib: blocks human tau fibril formation measured by polarization | P10636 | K18 P301L tau heparin fibrillization, Alexa594 FP, 6 h | Potency, µM (series often up to 57.7 µM), most hits filed as inhibitors | actives 0.39% (n = 280,000) | AID 1468; further: nearly all actives have a fitted effect of over 55% in size
Target sequence (P10636 561-689 P618L limits assumed): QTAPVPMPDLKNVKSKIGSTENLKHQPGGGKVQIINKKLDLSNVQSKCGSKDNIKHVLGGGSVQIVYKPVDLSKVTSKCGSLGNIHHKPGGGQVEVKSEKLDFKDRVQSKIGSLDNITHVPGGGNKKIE
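Quantitative HTS format: compounds meet 15 uM recombinant K18 P301L tau and Alexa 594-tau tracer in 100 mM sodium acetate pH 7; 20 uM heparin triggers fibrillization at 37 C over 6 hr; FP gives the signal.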
Tau fibril ThT: inhibitors of human tau fibril formation, thioflavin T binding | recombinant tau K18 P301L (four-repeat tau fragment), heparin-induced fibrillization, ThT fluorescence | AID 1460 | Potency, µM (series often up to 57.4 µM), hits mostly inhibitors | actives 2.1% (n = 270,000) | P10636; further: nearly all actives have a fitted effect of over 55% in size
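Heparin-induced fibrillization of the P301L-mutant K18 repeat-domain fragment of human tau was followed by ThT binding in quantitative high-throughput format.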
Numbers stand for hits; – = inactive; ? = inconclusive; · = no result given; [ ] = another dose, or the depositor's remark. Sampled rows, rich in hits. Any-hit rate of the full collection: about 5.3%. Unless noted, the call rests on the fitted dose curve; in most records, active means well fitted curve in the direction sought with a large enough effect; inconclusive means small, poorly fitted or top-dose-only effect, or another doubt; inactive means no such curve, though single readings can be large; an effect the other way counts as inactive or inconclusive.

SMILES | Sfp PPTase inh | FBPA coupling cs | JMJD2E inh | Tau fluor counter | Tau FP inhib | Tau fibril ThT
O=C(CSc1nnc(Cc2ccccc2)n1Cc1ccco1)NC1CCCC1 | ? | – | – | – | – | –
O=c1c(Cl)c(Cl)cnn1Cc1nnc(-c2ccc(Cl)cc2)o1 | – | – | – | – | ? | 28µM
Cc1ccc(NC(=S)c2nc3ccccc3[nH]2)cc1 | – | – | ? | ? | – | 7.9µM
Cc1ccc(-n2nc(-c3ccc(F)cc3)c3cnc4cc5c(cc4c32)OCO5)cc1C | · | · | · | – | – | –
S=c1[nH]nc(-c2ccc3ccccc3n2)n1-c1ccc2ncccc2c1 | ? | – | – | – | – | ?
COc1cc2c(C#N)c(N3CCCCC3)nc(N)c2c(N)n1 | – | -51.6 | ? | ? | – | ?
CC(C)(C)c1ccc2c(c1)C(=O)c1ccccc1C2=O | – | – | – | – | – | –
CC1=NN(c2ccc(F)cc2)C(=O)C1C(c1cccc(O)c1)c1c(C)[nH]n(-c2ccc(F)cc2)c1=O (stereo unspecified) | – | – | – | ? | – | ?
O=C(Cc1coc2cc3c(cc12)CCC3)OCc1cc(=O)n2c(n1)sc1ccccc12 | 39.8µM | – | ? | – | – | –
Cc1[nH]c2ccccc2c1N=Nc1ccc(F)cc1 | – | – | – | 14µM[quencher] | – | 13µM
CC(=O)OCCN(C)c1cc(SC(C)C)c2nonc2c1[N+](=O)[O-] | – | – | – | ? | – | 14.1µM
COc1ccc2c(c1)O[C@@H](c1ccc3c(c1)OCO3)[C@H](OC(=O)NCCOc1ccccc1)C2=O | – | – | – | – | – | –
c1ccc(OCc2nn3c(-c4cccnc4)nnc3s2)cc1 | – | – | ? | – | – | –
CN(C)c1nc(N/N=C/c2c[nH]c3ccccc23)nc(N2CCOCC2)n1 | – | – | – | – | – | ?
O=C(O)CSc1ccnc2cc(Cl)ccc12 | 56µM | – | ? | – | – | ·
CCCCCCCCCCOC(=O)Cn1c(COc2ccccc2)[n+](C)c2ccccc21 | 40µM | – | · | · | · | ·
N#Cc1c(-c2cccs2)nc(SCc2ccc(Cl)cc2)[nH]c1=O | 79.4µM | – | – | – | – | –
CCC(C)C(=O)Nc1nc(C)c(-c2csc(Nc3cc(Cl)ccc3OC)n2)s1 (stereo unspecified) | ? | – | – | 13µM[quencher] | – | ?
CCOC(=O)c1cnn(-c2ccc(OC)cc2)c1C1CCN(C(=O)OC(C)(C)C)CC1 | · | · | · | – | – | –
Cc1ccc(Sc2ccc(N3CCCC(C(=O)Nc4ccc(F)c(Cl)c4)C3)nn2)cc1 (stereo unspecified) | · | · | · | – | – | –
CCOc1ccccc1NC(=O)c1sc2nc(-c3ccc(OC)cc3)ccc2c1N | · | · | · | 3.55µM[quencher] | – | ?
O=C(CCCn1c(=S)[nH]c2ccccc2c1=O)N1CCCCC1 | – | – | – | – | – | –
O=C(O)C1OC(Oc2c(-c3ccc(O)c(O)c3)oc3cc(O)cc(O)c3c2=O)C(O)C(O)C1O (stereo unspecified) | – | – | 4.5µM | – | – | ?
Cc1ccc(C)c(CN2C(=O)c3ccccc3S(=O)c3ccc(C(=O)NCCc4ccc(Cl)cc4)cc32)c1 (stereo unspecified) | · | · | · | – | – | –
Cc1cc(=O)oc2c(CN3CCCC3)c(O)ccc12 | – | – | · | · | · | ·
SMILES | Sfp PPTase inh | FBPA coupling cs | JMJD2E inh | Tau fluor counter | Tau FP inhib | Tau fibril ThT
CCc1ccc(NC(=S)Nc2cc(C(=O)O)ccc2N2CC3CC(C2)c2cccc(=O)n2C3)cc1 (stereo unspecified) | 56µM | – | ? | – | – | –
Cc1cccc(Nc2ncnc3ccc(Br)cc23)c1 | – | – | – | – | – | –
Cc1cc(N2CCCCC2)nc2ccc(NC(=O)c3cccc(F)c3)cc12 | · | · | · | 13µM[quencher] | – | ?
CN1CCc2cc(O)c(O)cc2C(c2ccccc2)C1 (stereo unspecified) | · | · | 20µM | – | – | ?
CC/C=C\CC[C@H](OC(=O)c1ccc(Br)cc1)C1=CCCCC1=O | – | – | · | –[11.6 µM] | –[11.6 µM] | –[11.5 µM]
Nc1ccc2ncccc2c1N | 6.31µM | -39.7 | – | ? | ? | 25.1µM
Cc1cc2c(c(=O)n1-c1ccccc1)C1O[C@](c3ccsc3)(Cc3ccccc31)O2 | – | – | · | · | · | ·
O=C(NNC(=O)c1cnccn1)c1cccc([N+](=O)[O-])c1 | 2.51µM | – | – | – | – | –
COc1ccc(-c2cn[nH]c2-c2ccc(OCc3ccc([N+](=O)[O-])cc3)cc2O)cc1OC | – | – | – | 7.08µM[quencher] | ? | ?
O=C(Nc1cccc(Cl)c1Cl)Nn1cnnc1 | – | – | · | · | · | ·
CC(=O)OCC1OC(C#CCC2CCCCC2)C=CC1OC(C)=O (stereo unspecified) | – | – | · | –[11.6 µM] | –[11.6 µM] | ?
COc1ccc2cc(CNc3ccccc3)c(=O)n(CC(=O)Nc3ccc(C)cc3C)c2c1 | · | · | · | – | ? | –
O=C(CN(c1cc(C(F)(F)F)ccc1Cl)S(=O)(=O)c1ccccc1)NCCc1ccccc1 | · | · | · | ? | – | –
CCC1=C2CC[C@H]3C(=O)N(CC)C(=O)[C@H]3[C@H]2[C@@]2(C)C(=O)N(CC(=O)OC)C(=O)N2C1=O | – | – | – | – | – | –
Cc1cccc(NC2=C(C#N)C(=O)NC3(CCCC3)S2)c1 | 18µM | – | – | – | ? | ?
CCOc1ccc(CNC(=O)c2ccccc2NC(=O)c2nsc3ccccc23)cc1 | · | · | · | – | ? | –
